This passage reports potency estimated from few doses results from publication PMC11062922 (Nature Chemical Biology, 2023).

What all share (parameters): species or system human, MV4-11 + K-562 + COLO205 + SK-N-BE2 + OVCAR-8
The subject of one test is CLK1. As to conditions: read-out: apparent Kd, n = 1.
A further test deals with CLK4. The note with it: read-out: apparent Kd, n = 1.
The next test concerns GAK. As to conditions: read-out: apparent Kd; compound concentrations: 100 nM and 1000 nM (sheet 'Samples'), CATDS: 0.13551111713290001; n = 1.
A further test deals with MAPK8. As to conditions: read-out: apparent Kd, compound concentrations: 100 nM and 1000 nM (sheet 'Samples'), n = 1.
For the next test, the system named is MAPK9. As to conditions: read-out: apparent Kd, n = 1.
In a further test the test system is TTK. The note with it: read-out: apparent Kd; compound concentrations: 100 nM and 1000 nM (sheet 'Samples'), CATDS: 0.53372982121950996; n = 1.
In another test the test system is NEK3. The note with it: read-out: apparent Kd; compound concentrations: 100 nM and 1000 nM (sheet 'Samples'), CATDS: 0.168041576676878; n = 1.
In another test the test system is PIK3CG. The note with it: read-out: apparent Kd; compound concentrations: 100 nM and 1000 nM (sheet 'Samples'), CATDS: 0.474922434423799; n = 1.
The test system of another test is CSNK1D. The note with it: read-out: apparent Kd, n = 1.
A further test deals with CSNK1E. As to conditions: read-out: apparent Kd, n = 1.
In a further test the test system is FN3KRP. The note with it: read-out: apparent Kd; compound concentrations: 100 nM and 1000 nM (sheet 'Samples'), CATDS: 4.0325276132441398E-2; n = 1.
A further test has as its system FN3K. The note with it: read-out: apparent Kd; compound concentrations: 100 nM and 1000 nM (sheet 'Samples'), CATDS: 3.5729467318233003E-2; n = 1.
A further test has as its system MAPK14. The note with it: read-out: apparent Kd, n = 1.
The subject of a further test is MAPK1. As to conditions: read-out: apparent Kd; compound concentrations: 100 nM and 1000 nM (sheet 'Samples'), CATDS: 3.8538636035205603E-2; n = 1.
A further test has as its system MAPKAPK2. The note with it: read-out: apparent Kd; compound concentrations: 100 nM and 1000 nM (sheet 'Samples'), CATDS: 0.22131403995385401; n = 1.
The test system of another test is NUAK2. The note with it: read-out: apparent Kd; compound concentrations: 100 nM and 1000 nM (sheet 'Samples'), CATDS: 3.7503176439752997E-2; n = 1.
The next test concerns PAK6. The note with it: read-out: apparent Kd; compound concentrations: 100 nM and 1000 nM (sheet 'Samples'), CATDS: 3.6851014087153897E-2; n = 1.
The next test deals with PDXK. The note with it: read-out: apparent Kd; compound concentrations: 100 nM and 1000 nM (sheet 'Samples'), CATDS: 4.2866477052702801E-2; n = 1.
The subject of another test is PRKD1. As to conditions: read-out: apparent Kd; compound concentrations: 100 nM and 1000 nM (sheet 'Samples'), CATDS: 5.7643815107824597E-2; n = 1.
Another test has as its system PRKD2. The note with it: read-out: apparent Kd; compound concentrations: 100 nM and 1000 nM (sheet 'Samples'), CATDS: 6.6871929523774506E-2; n = 1.
A further test has as its system PRKD3. The note with it: read-out: apparent Kd; compound concentrations: 100 nM and 1000 nM (sheet 'Samples'), CATDS: 6.6409082952543802E-2; n = 1.
For a further test, the system named is RIPK2. As to conditions: read-out: apparent Kd; compound concentrations: 100 nM and 1000 nM (sheet 'Samples'), CATDS: 4.9490640044255602E-2; n = 1.
The next test has as its system CSNK1A1. As to conditions: read-out: apparent Kd, n = 1.
The test system of another test is MYLK3. The note with it: read-out: apparent Kd; compound concentrations: 100 nM and 1000 nM (sheet 'Samples'), CATDS: 0.254967092830167; n = 1.
A further test relates to PKN2. As to conditions: read-out: apparent Kd; compound concentrations: 100 nM and 1000 nM (sheet 'Samples'), CATDS: 0.232185519076441; n = 1.
A further test concerns TP53RK. The note with it: read-out: apparent Kd; compound concentrations: 100 nM and 1000 nM (sheet 'Samples'), CATDS: 0.27535936863047; n = 1.
The test system of a further test is GSK3A. As to conditions: read-out: apparent Kd; compound concentrations:100 nM and 1000 nM (sheet 'Samples'); n = 1.
A further test concerns GSK3B. As to conditions: read-out: apparent Kd; compound concentrations:100 nM and 1000 nM (sheet 'Samples'); n = 1.
The test system of the next test is MAPK11. As to conditions: read-out: apparent Kd; compound concentrations:100 nM and 1000 nM (sheet 'Samples'); n = 1.
The next test deals with NLK. The note with it: read-out: apparent Kd; compound concentrations:100 nM and 1000 nM (sheet 'Samples'); n = 1.
The next test deals with PKN3. As to conditions: read-out: apparent Kd; compound concentrations:100 nM and 1000 nM (sheet 'Samples'); n = 1.
Setting [1] is: compound concentrations:100 nM and 1000 nM (sheet 'Samples').

Each structure is given as a SMILES string. Where two headings read alike, the source gives them in different places.

Turning to `CNc1nc(Nc2ccc(C(=O)N3CCOCC3)cc2OC)nc2[nH]cc(Cl)c12` [JH-II-127], the potency estimated from few doses in the test with CLK1 (compound concentrations: 100 nM and 1000 nM (sheet 'Samples'), CATDS: 0.13184639507044499) is 1090 nM; in the test on CLK4 (compound concentrations: 100 nM and 1000 nM (sheet 'Samples'), CATDS: 0.153440234991533), 722 nM; in the test on GAK, 1000 nM; with MAPK8 (CATDS: 0.168882234188796), 575 nM; in the test with MAPK9 (compound concentrations: 100 nM and 1000 nM (sheet 'Samples'), CATDS: 0.14872410543912701), 781 nM; with TTK it was 76.1 nM.

Regarding `CC(C)C(=O)N[C@@H]1CCN(C(=O)Nc2nc3c(s2)-c2nc(-c4ccccc4Cl)ncc2CC3)C1` [BI00047804], the potency estimated from few doses with CLK1 (compound concentrations: 100 nM and 1000 nM (sheet 'Samples'), CATDS: 0.240445755473225) was 416 nM; in the test with CLK4 (compound concentrations: 100 nM and 1000 nM (sheet 'Samples'), CATDS: 0.26423272520910102), 334 nM; with NEK3 it was 1310 nM; with PIK3CG it was 115 nM.

Turning to `CC(CO)Nc1cc(-c2[nH]c3cccnc3c2-c2ccc(F)cc2)ccn1.Cl` (stereo not drawn) [RO3202312-001], the potency estimated from few doses in the test on CSNK1D (compound concentrations: 100 nM and 1000 nM (sheet 'Samples'), CATDS: 9.2931032054770199E-2) was 48.2 nM; in the test on CSNK1E (compound concentrations: 100 nM and 1000 nM (sheet 'Samples'), CATDS: 6.9907661952316402E-2), 115 nM; in the test with FN3KRP it was 967 nM; with FN3K, 1990 nM; with MAPK14 (compound concentrations: 100 nM and 1000 nM (sheet 'Samples'), CATDS: 0.154329578320028), 12.1 nM; with MAPK1, 1240 nM. For the same molecule, the potency estimated from few doses with MAPK8 (CATDS: 4.79247089655142E-2) was 440 nM; in the test with MAPK9 (compound concentrations: 100 nM and 1000 nM (sheet 'Samples'), CATDS: 0.13086781986766799), 18.6 nM; in the test on MAPKAPK2, 4.81 nM; with NUAK2, 1450 nM; in the test with PAK6, 1620 nM; in the test with PDXK, 716 nM. The potency estimated from few doses in the test on PRKD1 was 219 nM; with PRKD2 it was 132 nM; in the test with PRKD3 it was 135 nM; in the test on RIPK2, 386 nM.

With `Cc1ccc(-c2cc3c(NC(=O)C4CC4)ncnc3o2)cc1` [GW819230X], the potency estimated from few doses is 2130 nM in the test with CSNK1A1 (compound concentrations: 100 nM and 1000 nM (sheet 'Samples'), CATDS: 0.241580521879566); 1910 nM in the test with MYLK3; 2320 nM in the test on PKN2; 1650 nM in the test on TP53RK.

For `COc1ccc(CSc2nnc(-c3ccc4ncsc4c3)o2)cc1C(F)(F)F` [TPKI-91], the potency estimated from few doses is 549 nM with CLK1 (setting [1]), 599 nM with CLK4 (setting [1]), 131 nM in the test on GSK3A and 72.5 nM in the test on GSK3B.

For the molecule `Fc1ccc(-c2ncn(C3CCNCC3)c2-c2ccnc(Oc3ccccc3)n2)cc1` [SB-239272], the potency estimated from few doses in the test on CSNK1A1 (setting [1]) is 1380 nM; in the test with CSNK1D (setting [1]) it was 88.7 nM; with CSNK1E (setting [1]), 191 nM; in the test on MAPK11, 45.4 nM; in the test on MAPK14 (setting [1]), 12.5 nM; in the test on MAPK9 (setting [1]) it was 1110 nM. Besides, the figures for the potency estimated from few doses with NLK and in the test with PKN3 were 1500 nM and 2090 nM, respectively.
